We go through 30 compounds from PubChem BioAssay (Tox21).

Test [1] can be described thus: qHTS RealTime-Glo MT Cell Viability Assay in HepG2 cells - 32 hour (AID 1224877). Also: nearly all actives have a fitted effect of over 55% in size. Also: potency is read from the fitted curve at half-maximal effect. An outline of the steps: (§1)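 HepG2 cells were seeded at 600 cells/well together with NanoLuc luciferase and a cell-permeant prosubstrate, preincubated 5 h at 37 C/5% CO2, then pin-dosed with compounds in DMSO. Nonlytic luminescence from viable cells was read at each time point.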
For orientation: qHTS replaces the single test concentration by a dilution series.

The nature of test [2]: A CellTox Green Cytotoxicity Assay to monitor cytotoxicity in HepG2 cells - 24 hour (AID 1224878). Also: nearly all actives have a fitted effect of over 45% in size. Also: potency is read from the fitted curve at half-maximal effect. An outline of the steps:
(§2)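 HepG2 cells were seeded together with the CellTox Green dye at 600 cells/well, left 5 h at 37 C/5% CO2, then given compounds in DMSO. Fluorescence from dye bound to dead-cell DNA was read repeatedly over 40 h of treatment at 37 C.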

Test [3] can be described thus: A CellTox Green Cytotoxicity Assay to monitor cytotoxicity in HepG2 cells - 40 hour (AID 1224879). Also: nearly all actives have a fitted effect of over 40% in size. Also: potency is read from the fitted curve at half-maximal effect. An outline of the steps:
as §2

The nature of test [4]: A CellTox Green Cytotoxicity Assay to monitor cytotoxicity in HepG2 cells - 0 hour (AID 1224882). Also: nearly all actives have a fitted effect of over 35% in size. Put shortly: as §2
Test [5] can be described thus: A CellTox Green Cytotoxicity Assay to monitor cytotoxicity in HepG2 cells - 32 hour (AID 1224883). Also: nearly all actives have a fitted effect of over 50% in size. Also: potency is read from the fitted curve at half-maximal effect. Put shortly:
as §2

Test [6] in a line: A CellTox Green Cytotoxicity Assay to monitor cytotoxicity in HEK293 cells - 8 hour (AID 1224884). Also: nearly all actives have a fitted effect of over 35% in size. Also: potency is read from the fitted curve at half-maximal effect. Put shortly:
(§3)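 HEK293 cells premixed with CellTox Green dye were seeded at 600 cells/well and left 5 h at 37 C/5% CO2 before pin transfer of 23 nL compound in DMSO. Fluorescence from dye bound to dead-cell DNA was read during 40 h treatment.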

The nature of test [7]: qHTS RealTime-Glo MT Cell Viability Assay in HepG2 cells - 16 hour (AID 1224885). Also: nearly all actives have a fitted effect of over 50% in size. Also: potency is read from the fitted curve at half-maximal effect. Put shortly:
as §1

A short description of test [8]: qHTS RealTime-Glo MT Cell Viability Assay in HEK293 cells - 24 hour (AID 1224886). Also: nearly all actives have a fitted effect of over 50% in size. Also: potency is read from the fitted curve at half-maximal effect. As to activity change, negative = cytotoxicity: top concentration of the series differs between compounds. Put shortly:
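HEK293 cells were seeded at 600 cells/well together with NanoLuc luciferase and cell-permeant prosubstrate, preincubated 5 h at 37 C/5% CO2, then given compound in DMSO by pintool. Luminescence from viable-cell prosubstrate reduction was read repeatedly over 40 h.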

The nature of test [9]: A CellTox Green Cytotoxicity Assay to monitor cytotoxicity in HEK293 cells - 32 hour (AID 1224881). Also: nearly all actives have a fitted effect of over 40% in size. Also: potency is read from the fitted curve at half-maximal effect. Put shortly:
as §3

The nature of test [10]: qHTS RealTime-Glo MT Cell Viability Assay in HEK293 cells - 0 hour (AID 1224880). Also: nearly all actives have a fitted effect of over 45% in size. Also: potency is read from the fitted curve at half-maximal effect. As to activity change, negative = cytotoxicity: top concentration of the series differs between compounds. Put shortly:
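HEK293 cells mixed with RealTime-Glo reagents (NanoLuc plus cell-permeant prosubstrate) at 600 cells/well, preincubated 5 h at 37 C/5% CO2, then given 23 nL compound in DMSO. Nonlytic luminescence from viable cells was read at 0, 8, 16, 24, 32 and 40 h.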

Unmarked numbers belong to inactive results. Results filed as inconclusive are left out. The source made the active and inactive calls. Calls follow the shape of the dose curve; as a rule, active = well fitted curve in the direction sought with a large enough effect in the repeat runs; inconclusive = weak or mixed curves; inactive = no such curve, though single readings can be large; an effect the other way counts as inactive or inconclusive.
% is scaled to controls: 0 for no effect and ±100 for the full control effect.

Regarding `CCCCCCCCOC(=O)c1cc(O)c(O)c(O)c1`, the Potency in [1] was 19.5 µM (active); in [2] it was 43.6 µM (active); in test [3], 24.5 µM (active); in test [5], 43.6 µM (active); in test [7], 19.5 µM (active); in test [8], 11 µM (active). The Potency result in [4] and in test [6] was “inactive” throughout.
As to `C=Cc1ccncc1`, the Potency result in [1], in test [2], in [3], in test [9], in [4] and in [5] was “inactive” throughout. Further, the Potency entry in [6], in [7] and in test [8] was “inactive” throughout.
Consider `CCOC(=O)[C@H](C)O`, for which the Potency result in test [1], in test [2], in [3], in [4], in test [5] and in test [6] was “inactive” in each case. Also, the Potency result in test [7] and in test [8] was “inactive” in each case.
For `CO[Si](OC)(c1ccccc1)c1ccccc1`, the Potency result in test [1], in test [2], in test [3], in [9], in [4] and in test [5] was “inactive” in each case. For the same compound, the Potency result in test [6] and in test [8] was “inactive” in each case.
For `CC(=O)Nc1ccc(N=Nc2cc(C)ccc2O)cc1`, the Potency entry in test [1], in test [2], in test [3], in [9], in test [4] and in [5] was “inactive” throughout. For the same compound, the Potency result in [6], in [7] and in test [8] was “inactive” each time.
Regarding `Oc1ccc2c(c1)CCC2`, the Potency result in [1], in [2], in test [3], in [9], in test [4] and in test [5] was “inactive” in each case. Also, the Potency entry in test [6] and in [8] was “inactive” throughout.
For `CC(C)(C)c1cc(CCC(=O)OCCSCCOC(=O)CCc2cc(C(C)(C)C)c(O)c(C(C)(C)C)c2)cc(C(C)(C)C)c1O`, the Potency entry in [1], in test [2], in [3], in test [4], in test [5] and in test [6] was “inactive” throughout. The Potency entry in [7] and in test [8] was “inactive” in each case.
Consider `CC(C)c1ccc2sc3ccccc3c(=O)c2c1`, for which the Potency result in test [1], in [2], in [9], in test [4] and in test [6] was “inactive” throughout. In addition, the Potency in test [3] was 19.5 µM (active).
As for `O=C(N[C@H](CO)[C@H](O)c1ccc([N+](=O)[O-])cc1)C(Cl)Cl`, the Potency entry in test [1], in test [2], in [3], in [9], in [4] and in test [5] was “inactive” in each case. Besides, the Potency entry in test [6] and in test [7] was “inactive” throughout.
As to `CCCCCCCCCC[N+](C)(CCCCCCCCCC)CCC[Si](OC)(OC)OC`, the Potency in test [1] was 49 µM (active); in test [2], 21.9 µM (active); in [3], 19.5 µM (active); in [9], 24.5 µM (active); in test [7] it was 49 µM (active); in test [8], 24.5 µM (active). The Potency entry in test [4] is “inactive”.
With `O=C(c1ccccc1)c1ccc(Cl)cc1`, the Potency entry in test [1], in test [2], in test [3], in test [4], in test [5] and in test [6] was “inactive” in each case. In addition, the Potency result in [7] and in test [8] was “inactive” throughout.
Take `CCN(CC)c1ccc(C=O)cc1`: the Potency result in test [1], in test [2], in [3], in [9], in test [4] and in test [6] was “inactive” each time.
Take `CC/C(=C(/c1ccc(O)cc1)c1ccc(OCCN(C)C)cc1)c1ccccc1`: the Potency in test [1] was 14.4 µM (active); in test [2], 18.2 µM (active); in [3], 12.9 µM (active); in test [9], 22.9 µM (active); in test [5], 14.4 µM (active); in [6] it was 28.8 µM (active). In addition, the figures for the Potency in [7] and in [8] were 28.8 µM (active) and 10.2 µM (active), respectively. For the same compound, in test [4], the Potency entry is “inactive”.
With `C=COCCCC`, the Potency result in [1], in [2], in test [3], in [4], in test [6] and in test [7] was “inactive” in each case.
Consider `CCOC(=O)OC(=O)OCC`, for which the Potency entry in test [1], in test [2], in test [3], in test [9], in [4] and in test [5] was “inactive” each time. The Potency result in [6], in [7] and in test [8] was “inactive” throughout.
Take `Cc1ccc(C2OC[C@@H]3OC(c4ccc(C)cc4)O[C@H]([C@H](O)CO)[C@@H]3O2)cc1` (some centres undefined): the Potency result in [1], in test [2], in test [3], in [4], in test [6] and in test [7] was “inactive” throughout.
As to `CCCCCc1ccc(O)cc1`, the Potency result in [1] and in test [4] was “inactive” each time. Also, the Potency in test [2] is 49 µM (active); in [3], 43.6 µM (active); in [9] it was 34.7 µM (active); in [5], 49 µM (active).
For the compound `N#Cc1nc(Cl)c(Cl)c(Cl)c1Cl`, the Potency in test [1] was 19.5 µM (active); in [2] it was 49 µM (active); in test [3], 24.5 µM (active); in test [5], 27.5 µM (active); in [7], 21.9 µM (active); in test [8], 1.95 µM (active). In addition, the Potency result in test [4] and in [6] was “inactive” in each case.
For `COc1cc(C(C)C)ccc1C`, the activity change, negative = cytotoxic in [1] is 7.91% [at 15.8 µM]; in test [7], -0.349% [at 15.8 µM]. Further, the results for the cytotoxicity in test [2] and in test [4] were -14.9% [at 15.8 µM] and -8.39% [at 15.8 µM], respectively. For the same compound, the cytotoxicity increase in test [3] is -18.2% [at 15.8 µM]; in [5] it was -14.3% [at 15.8 µM]; in test [6] it was -0.16% [at 15.8 µM]. Moreover, in test [8], the activity change, negative = cytotoxicity was 0.818% [at 15.8 µM].
On to `CC(Cc1ccc(O)c(O)c1)C(C)Cc1ccc(O)c(O)c1` (centres undefined), for which the Potency is 49 µM (active) in [1]; 49 µM (active) in test [2]; 43.6 µM (active) in test [3]; 43.6 µM (active) in [5]; 43.6 µM (active) in test [7]; 34.7 µM (active) in test [8]. Also, the Potency result in test [4] and in test [6] was “inactive” each time.
`CN1CCN(CCCN2c3ccccc3Sc3ccc(Cl)cc32)CC1`: the Potency in [1], in test [2] and in test [3] was 23.9 µM (active) each time. The Potency result in [4] and in test [6] was “inactive” each time.
Turning to `Clc1cccc(Cl)n1`, the Potency entry in [1], in [2], in [3], in test [9], in test [4] and in test [5] was “inactive” throughout. Further, the Potency result in test [6], in test [7] and in test [8] was “inactive” each time.
As for `C/C(=C\c1ccc(C(=O)O)cc1)c1ccc2c(c1)C(C)(C)CCC2(C)C`, the Potency entry in [1], in [2], in test [9], in test [4], in test [6] and in test [7] was “inactive” in each case. In [8], the Potency entry is “inactive”.
With `O=C1OC(=O)c2cc(-c3ccc4c(c3)C(=O)OC4=O)ccc21`, the Potency entry in [1], in test [2], in [10], in test [4], in test [6] and in test [7] was “inactive” throughout. Moreover, the Potency result in [8] is “inactive”.
Take `CC(C=O)c1ccccc1` (centres undefined): the Potency result in test [1], in test [2], in [9], in test [4], in test [5] and in [6] was “inactive” throughout. Besides, the Potency result in test [7] and in [8] was “inactive” each time.
On to `Cc1ccc(S(=O)(=O)C(I)I)cc1`, for which the Potency was 11 µM (active) in test [1]; 49 µM (active) in [2]; 0.616 µM (active) in test [10]; 24.5 µM (active) in test [9]; 43.6 µM (active) in test [5]; 49 µM (active) in test [6]. Also, the Potency was 11 µM (active) in [7] and 12.3 µM (active) in [8]. Moreover, the Potency entry in test [4] is “inactive”.
`NCc1ccco1`: the Potency result in [1], in test [2], in [10], in test [9], in test [4] and in test [5] was “inactive” each time. In addition, the Potency entry in test [7] and in test [8] was “inactive” in each case.
In the case of `Brc1cc(Br)cc(Br)c1`, the Potency result in test [1], in test [2], in test [10], in test [9], in test [4] and in test [5] was “inactive” throughout. Further, the Potency result in test [6], in [7] and in test [8] was “inactive” each time.
With `C=CC(=O)O[C@H]1C[C@@H]2CC[C@@]1(C)C2(C)C`, the Potency entry in test [1], in test [2], in test [4], in test [5], in [6] and in test [8] was “inactive” each time.
For the compound `NC(=O)c1ccccc1Cl`, the Potency result in [1], in test [2], in test [10], in test [4], in test [5] and in test [6] was “inactive” each time. Further, the Potency result in [7] and in [8] was “inactive” in each case.
